Assay results reported in the antibiotic and cytotoxicity screens of Wong et al. (2023).
In all, about 39,000 compounds went through this assay and about 3,300 (8.5%) were called active. Many of the other results were omitted from the sample, so actives are more common in it than they were.

Tested on: HepG2
Experiment: cytotoxicity call (relative viability < 0.9)
Details: 10 µM

Row | SMILES | cytotoxicity call
1 | C[C@H](CO)N1C[C@H](C)[C@@H](CN(C)CC2CCCCC2)Oc2ccc(NC(=O)Nc3ccccc3)cc2C1=O | inactive
2 | C[C@H]1CN([C@@H](C)CO)C(=O)Cc2cc(NC(=O)CCN3CCOCC3)ccc2O[C@@H]1CN(C)S(=O)(=O)c1ccc(Cl)cc1 | inactive
3 | C[C@@H]1CN([C@H](C)CO)C(=O)c2cc(NC(=O)c3ccncc3)ccc2O[C@@H]1CN(C)Cc1ccc2c(c1)OCO2 | inactive
4 | CCCn1c(=O)[nH]c2nc(-c3ccc(S(=O)(=O)N4CCN(c5ccc(Cl)cc5)CC4)cc3)[nH]c2c1=O | inactive
5 | C[C@H]1CN([C@@H](C)CO)C(=O)c2cccc(NS(=O)(=O)c3cn(C)cn3)c2O[C@H]1CN(C)Cc1ccc2c(c1)OCO2 | inactive
6 | C[C@H](CO)N1C[C@H](C)[C@@H](CN(C)S(=O)(=O)c2ccc(Cl)cc2)Oc2ccc(NC(=O)CCN3CCOCC3)cc2CC1=O | inactive
7 | Cc1noc(C)c1S(=O)(=O)Nc1ccc2c(c1)C(=O)N([C@@H](C)CO)C[C@H](C)[C@H](CN(C)C(=O)NC1CCCCC1)O2 | inactive
8 | COc1cccc(CNC(=O)c2cc3c(c(-c4cccc(-c5ccncc5)c4)n2)[C@@H](CCO)N([S@@](=O)C(C)(C)C)C3)c1 | inactive
9 | O=C(N[C@H](c1ccc2ccccc2n1)c1cccs1)C1CCN(Cc2cccc(C(F)(F)F)c2)CC1 | inactive
10 | Cc1c(NC(=O)c2cc3c(s2)CCCC3)cccc1-c1cn(C)c(=O)c(Nc2ccc([C@H]3C(=O)N(C)CCN3C)cc2)n1 | inactive
11 | COC(=O)C[C@H]1CC[C@H]2[C@H](COc3ccc(NS(=O)(=O)c4ccccc4Cl)cc3C(=O)N2C)O1 | inactive
12 | C[C@@H]1CN([C@H](C)CO)C(=O)c2cccc(NC(=O)c3nc4ccccc4s3)c2O[C@@H]1CN(C)Cc1ccc(C(=O)Nc2ccccc2N)cc1 | inactive
13 | C[C@H]1CN([C@@H](C)CO)S(=O)(=O)c2ccc(C#Cc3ccc(F)cc3)cc2O[C@H]1CN(C)S(=O)(=O)c1ccc(F)cc1 | inactive
14 | CN(C)c1ccsc1C(=O)NN | inactive
15 | C[C@@H]1CN([C@H](C)CO)C(=O)c2cccc(NC(=O)Nc3ccc4c(c3)OCO4)c2O[C@H]1CN(C)C(=O)Nc1ccc(C(F)(F)F)cc1 | inactive
16 | CC1(C)OC(=O)N(CCCC(=O)O)[C@@]1(C)O | inactive
17 | CNC(=O)C(=O)NC[C@H]1OCCN1S(=O)(=O)c1ccccc1 | inactive
18 | COc1ccccc1CNC(=O)C[C@@H]1C[C@@H]2c3cc(NC(=O)NC4CCCC4)ccc3O[C@@H]2[C@@H](CO)O1 | inactive
19 | Cc1ccc(S(=O)(=O)N2C[C@H](O)COC[C@H]3O[C@@H](CC(=O)NCc4ccc5c(c4)OCO5)CC[C@@H]32)cc1 | inactive
20 | CCCNC(=O)C[C@@H]1CC[C@H]2[C@@H](COC[C@@H](O)CN2S(=O)(=O)c2ccc(Oc3ccccc3)cc2)O1 | inactive
21 | C[C@H]1CN([C@@H](C)CO)C(=O)c2cc(NC(=O)C3CCCCC3)ccc2O[C@@H]1CN(C)Cc1ccc(-c2ccccc2)cc1 | inactive
22 | Cc1nc(-c2cccc(F)c2)cs1 | inactive

Row | SMILES | cytotoxicity call
23 | COc1ccccc1C#Cc1ccc2c(c1)O[C@H](CN(C)Cc1ccncc1)[C@H](C)CN([C@H](C)CO)S2(=O)=O | active
24 | Cc1ccc(S(=O)(=O)N(C)C[C@H]2Oc3c(NC(=O)C4CCOCC4)cccc3C(=O)N([C@@H](C)CO)C[C@H]2C)cc1 | inactive
25 | Cc1ccc(S(=O)(=O)Nc2ccc3c(c2)CC(=O)N([C@@H](C)CO)C[C@H](C)[C@@H](CN(C)Cc2ccc(Oc4ccccc4)cc2)O3)cc1 | active
26 | CCOc1nc2c(N)ncnc2n1CC | inactive
27 | COc1cccc(C(=O)Nc2ccc3c(c2)C(=O)N(C)[C@H]2CC[C@@H](CC(=O)NCCCN4CCOCC4)O[C@@H]2CO3)c1 | inactive
28 | C[C@@H]1CN([C@H](C)CO)C(=O)c2cc(NC(=O)Nc3ccc(F)cc3)ccc2O[C@@H]1CN(C)CC1CCCCC1 | inactive
29 | C[C@@H]1CCCCO[C@H](CN(C)C(=O)Nc2ccc(C(F)(F)F)cc2)[C@@H](C)CN([C@@H](C)CO)C(=O)c2cc(NS(=O)(=O)c3ccccc3)ccc2O1 | inactive
30 | C[C@@H]1CCCCO[C@H](CN(C)Cc2ccc(Cl)c(Cl)c2)[C@H](C)CN([C@@H](C)CO)C(=O)c2cc(NS(C)(=O)=O)ccc2O1 | active
31 | C[C@@H]1CN([C@H](C)CO)C(=O)c2cc(NC(=O)Nc3ccc(C(F)(F)F)cc3)ccc2O[C@H]1CN(C)C(=O)Nc1ccc(F)cc1 | inactive
32 | C[C@H](CO)N1C[C@H](C)[C@@H](CN(C)Cc2ccc3c(c2)OCO3)OCCCC[C@H](C)Oc2ccc(NC(=O)Nc3ccccc3)cc2C1=O | inactive
33 | C[C@H](CO)N1C[C@H](C)[C@H](CN(C)Cc2ccc(Cl)c(Cl)c2)Oc2ccc(NS(=O)(=O)c3ccc(Cl)cc3)cc2CC1=O | active
34 | CNS(=O)(=O)c1ccc(Cl)c(C(N)=O)c1 | inactive
35 | COc1ccc(NC(=O)Nc2ccc3c(c2)C(=O)N([C@@H](C)CO)C[C@@H](C)[C@@H](CN(C)C(=O)Cc2ccccc2)OCCCC[C@H](C)O3)cc1 | inactive
36 | C=CCOC(=O)[C@H]1[C@@H]2C(=O)O[C@@H](c3ccccc3)[C@@H](c3ccccc3)N2[C@@H](c2ccc(OCCOC(=O)[C@@H]3C[C@@H]4C(=O)N5CCC[C@H]5C(=O)N4[C@@H]3c3cccc(OCCO)c3)cc2)[C@]12C(=O)Nc1ccc(I)cc12 | inactive
37 | COc1ccc(S(=O)(=O)Nc2cccc3c2O[C@H](CN(C)Cc2ccc(Cl)c(Cl)c2)[C@@H](C)CN([C@@H](C)CO)C3=O)cc1 | inactive
38 | C[C@@H]1CN([C@@H](C)CO)C(=O)c2cc(NS(=O)(=O)c3ccccc3)ccc2O[C@@H](C)CCCCO[C@@H]1CN(C)C(=O)Nc1ccc(C(F)(F)F)cc1 | inactive
39 | COc1ccc(NC(=O)N(C)C[C@@H]2Oc3ccc(NC(=O)CCCCCC(=O)Nc4ccccc4N)cc3C(=O)N([C@H](C)CO)C[C@@H]2C)cc1 | active
40 | C[C@@H]1CN([C@H](C)CO)C(=O)Cc2cc(NC(=O)CCC(F)(F)F)ccc2O[C@@H]1CN(C)Cc1ccc(-c2ccccc2)cc1 | active
41 | C[C@H]1CCCCO[C@H](CN(C)C(=O)Nc2ccc(C(F)(F)F)cc2)[C@@H](C)CN([C@@H](C)CO)C(=O)c2cc(NS(=O)(=O)c3ccccc3)ccc2O1 | active
42 | CNC(=O)[C@H]1Cc2ccccc2N1C(=O)COC | inactive
43 | C[C@@H]1CN([C@H](C)CO)C(=O)c2cc(NC(=O)Cc3ccccc3)ccc2O[C@@H](C)CCCCO[C@@H]1CN(C)S(=O)(=O)c1ccc(Cl)cc1 | inactive
44 | C[C@@H]1CN([C@@H](C)CO)C(=O)c2cc(NS(=O)(=O)c3ccc(Cl)cc3)ccc2O[C@@H]1CN(C)Cc1ccc(C(F)(F)F)cc1 | active
